The entries come from a sample that favours hits as a whole.
GALK inhibitor – qHTS Assay for Inhibitors of Human Galactokinase (GALK): NCGC Sytravon Library Screen. P51570. recombinant GALK, Kinase-Glo ATP luminescence, 1 h. Potency, µM (series often up to 57.5 µM), actives largely listed as inhibitors. 44,000 tested, under 10 active. AID 1347072, 2019
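5 nM GALK with 35 µM ATP and 100 µM galactose in HEPES pH 8.0, MgCl2, NaCl, DTT, BSA; 1 h RT reaction, remaining ATP detected by Kinase-Glo Plus luminescence after 10 min; qHTS concentration series.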
HTT prom inh – Primary qHTS for Identification of Small Molecule Inhibitors of Huntingtin Promoter Activity; HEK293 HTT promoter firefly luciferase reporter, 24 h; Potency, µM (highest dose often 57.5 µM), hits mostly inhibitors; hit rate 0.93% among 48,000; note: nearly all actives have a fitted effect of over 50% in size
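Firefly luciferase readout (Dual-Glo, 10 min RT) after 24 h, 37 °C compound exposure (final up to 57.5 uM) of HEK293 reporter cells cultured 24 h beforehand; PTC124 at 50 uM final as control inhibitor; activity scaled vehicle 0%, zero RLU -100%.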
HTT-AS act – Primary qHTS for Identification of Small Molecule Activators of Huntingtin-Antisense Promoter Activity; hit rate 0.24% among 48,000; HEK293 HTT-AS promoter firefly luciferase reporter, 24 h; response scale: percent change from vehicle, -100% = no light; Potency, µM (series often up to 57.5 µM), usual class: activators; AID 1508624, 2021; note: nearly all actives have a fitted effect of over 55% in size
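HEK293 luciferase promoter-reporter cells (2,500/well) plated 24 h, then compounds added at up to 57.5 uM final for 24 h at 37 °C. Firefly luminescence by Dual-Glo, normalized to vehicle (0%) and zero RLU (-100%).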
B2AR arrestin ag – qHTS assay of beta-arrestin-biased ligands of beta2-adrenergic receptor: NCGC Sytravon Library Screen | Potency, µM (highest dose often 46.1 µM), actives largely listed as activators | HTLA Tango cells, beta-arrestin recruitment, luciferase luminescence, 18 h | AID 1347077, 2019 | Beta-2 adrenergic receptor (Homo sapiens), P07550 | 44,000 tested, under 10 active
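Tango cell line, 1% FBS DMEM; cpd titration up to 46 microM; 18 hr, 37 degrees C, 5% CO2. Luciferin/ATP substrate mix added, 15 min RT, luminescence. %Activity, CRC fitting, curve-class categorization.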
NTMT1 inhibitor – Primary qHTS for Inhibitors of N-terminal methyltransferase 1 (NTMT1): MTaseGlo Assay. N-terminal Xaa-Pro-Lys N-methyltransferase 1 (Homo sapiens), Q9BV86. AID 1645870, 2021. Potency, µM (titrated, usually from 114 µM), most hits filed as inhibitors. hit rate 2.5% among 59,000. NTMT1 MTase-Glo SAH luminescence, purified enzyme; note: nearly all actives have a fitted effect of over 65% in size
Target sequence (Q9BV86 whole entry, looked up): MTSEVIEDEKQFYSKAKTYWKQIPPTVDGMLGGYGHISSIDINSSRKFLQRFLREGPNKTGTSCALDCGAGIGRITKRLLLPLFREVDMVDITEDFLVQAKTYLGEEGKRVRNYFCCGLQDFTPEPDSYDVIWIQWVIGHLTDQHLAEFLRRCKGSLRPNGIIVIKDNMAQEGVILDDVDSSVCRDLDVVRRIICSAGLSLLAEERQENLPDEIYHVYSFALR
PTAP-TSG101 blk – qHTS Validation Assay for Inhibitors of HIV-1 Budding by Blocking the Interaction of PTAP/TSG101: Sytravon Library Screen; Tumor susceptibility gene 101 protein (Homo sapiens), Q99816; Fluorescence polarization, FITC-PTAP peptide/Tsg101, 20 min; Potency, µM (doses to about 115 µM), most hits filed as inhibitors; 44,000 tested, under 10 active
Target sequence (Q99816 whole entry, looked up): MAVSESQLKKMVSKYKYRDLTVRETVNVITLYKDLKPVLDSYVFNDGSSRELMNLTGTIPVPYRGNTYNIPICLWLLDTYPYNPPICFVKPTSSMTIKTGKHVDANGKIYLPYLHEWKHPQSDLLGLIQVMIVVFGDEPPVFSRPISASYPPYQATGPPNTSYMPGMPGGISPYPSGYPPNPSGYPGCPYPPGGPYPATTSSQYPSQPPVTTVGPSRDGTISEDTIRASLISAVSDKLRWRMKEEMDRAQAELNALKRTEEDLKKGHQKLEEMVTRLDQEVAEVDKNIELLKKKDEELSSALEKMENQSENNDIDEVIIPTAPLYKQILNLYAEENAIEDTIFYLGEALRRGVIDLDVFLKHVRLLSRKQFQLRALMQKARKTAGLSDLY
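The Tsg101 binding domain, at 10 uM final, is mixed with compound and a FITC peptide bearing the PTAP motif (50 nM final). After 20 min at r.t., polarization is measured; actives defined by CRC class, efficacy cut-off 60% inhibition.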
Each line names hits and unclear results; the compound was inactive in the other large screens; ! = not active in a repeat. Calls come from the whole dose curve; as a rule, active = well fitted curve in the direction sought with a large enough effect; inconclusive = small, poorly fitted or top-dose-only effect, or another doubt; inactive = no such curve, though single readings can be large; an effect the other way counts as inactive or inconclusive.

COc1ccc(OC)c(CCNC(=O)C(C)n2nc(C)c3c(C)n(-c4ccc(C)cc4)nc3c2=O)c1 (stereo not given)	HTT prom inh 1.6µM, NTMT1 inhibitor 89µM
Cn1nnnc1SCCCNCc1ccccc1OCc1ccccc1Cl	HTT prom inh 14µM, NTMT1 inhibitor inconclusive
COc1ccc(-c2cc(C(C)=O)c(C)n2CCC(=O)Nc2ccc(C)cc2Cl)cc1	NTMT1 inhibitor 89µM
CCN(CC)c1cc(C)c2cc(NC(=O)c3cc(OC)cc(OC)c3)ccc2n1	none
CCOC(=O)N1CCN(C(=O)Cn2sc3nc(C)cc(C)c3c2=O)CC1	NTMT1 inhibitor 3.2µM (no result: GALK inhibitor, HTT prom inh, HTT-AS act, B2AR arrestin ag, PTAP-TSG101 blk)
Cc1c(NC(=O)c2cc(C(N)=O)nc3cc(F)ccc23)c(C(F)(F)F)nn1Cc1ccc(C(C)(C)C)cc1	none (no result: GALK inhibitor, HTT prom inh, HTT-AS act, B2AR arrestin ag, PTAP-TSG101 blk)
CCOc1ccc(/C=C2\SC(=O)N(CCN)C2=O)cc1	none (no result: GALK inhibitor, HTT prom inh, HTT-AS act, B2AR arrestin ag, PTAP-TSG101 blk)
CCCCOc1ccc(CC/C=C2\SC(=O)N(CCN)C2=O)cc1	NTMT1 inhibitor 50µM (no result: GALK inhibitor, HTT prom inh, HTT-AS act, B2AR arrestin ag, PTAP-TSG101 blk)
Cc1cc2c(s1)c1cnn(Cc3ccc(Cl)cc3)c(=O)c1n2C	NTMT1 inhibitor 89µM (no result: GALK inhibitor, HTT prom inh, HTT-AS act, B2AR arrestin ag, PTAP-TSG101 blk)
Cc1ccc(S(=O)(=O)NCC(Nc2cccc(Cl)c2)c2ccccc2)cc1 (stereo not given)	HTT prom inh 25µM
CCOc1ccccc1NC(=O)N1CCN(C)c2ncccc21	NTMT1 inhibitor 89µM
COC(=O)c1ccnc(NCc2ccc(O)c3ncccc23)c1	none (no result: GALK inhibitor, HTT prom inh, HTT-AS act, B2AR arrestin ag, PTAP-TSG101 blk)
Cc1cc(C)c(S(=O)(=O)n2cc(C)cc2C)c(C)c1	none (no result: GALK inhibitor, HTT prom inh, HTT-AS act, B2AR arrestin ag, PTAP-TSG101 blk)
CN1C2CCC1CC(OC(=O)[C@H](CO)c1ccccc1)C2 (stereo not given in full)	none (no result: GALK inhibitor, HTT prom inh, HTT-AS act, B2AR arrestin ag, PTAP-TSG101 blk)
CC(C)(C)OC(=O)N1CCN(c2ccc(NCc3ccc4c(c3)OCO4)cc2)CC1	none (no result: GALK inhibitor, HTT prom inh, HTT-AS act, B2AR arrestin ag, PTAP-TSG101 blk)
CC(=O)N1CCC[C@H]1C(=O)N[C@@H](Cc1cnc[nH]1)C(=O)N[C@@H](CO)C(=O)N[C@@H](CS)C(=O)N[C@@H](CC(N)=O)C(N)=O	none (no result: GALK inhibitor, HTT prom inh, HTT-AS act, B2AR arrestin ag, PTAP-TSG101 blk)
COC(=O)c1scc(-c2ccc(C)cc2)c1S(=O)(=O)Nc1cc(OC)c(OC)c(OC)c1	NTMT1 inhibitor 89µM
CCCCCCCCCCCC1=C(O)C(=O)C=C(O)C1=O	NTMT1 inhibitor 45µM! (no result: GALK inhibitor, B2AR arrestin ag, PTAP-TSG101 blk)
CNc1nnc(-c2cccc3ccccc23)o1	none (no result: GALK inhibitor, HTT prom inh, HTT-AS act, B2AR arrestin ag, PTAP-TSG101 blk)
CCOC(=O)c1ccc(N2C(=O)c3[nH]nc(-c4ccccc4)c3C2c2cccs2)cc1 (stereo not given)	HTT prom inh 16µM
COc1ccc(CCNC(=O)Cn2nc(C)c3c(C)n(-c4ccc(C)cc4)nc3c2=O)c(OC)c1	HTT prom inh 2.5µM, NTMT1 inhibitor 45µM
Fc1cnc(-c2ccccc2C(F)F)nc1NCc1ccc(-c2ccn[nH]2)cc1	none (no result: GALK inhibitor, HTT prom inh, HTT-AS act, B2AR arrestin ag, PTAP-TSG101 blk)
CC(C)c1onc(-c2c(Cl)cccc2Cl)c1COc1ccc(/C=C/c2cccc(C(=O)O)c2)c(Cl)c1	NTMT1 inhibitor 32µM (no result: GALK inhibitor, HTT prom inh, HTT-AS act, B2AR arrestin ag, PTAP-TSG101 blk)
CC(C)(C)OC(=O)N1CCN(c2ccc(NCc3cnc(-c4ccc(C#N)cc4)s3)cc2)CC1	none (no result: GALK inhibitor, HTT prom inh, HTT-AS act, B2AR arrestin ag, PTAP-TSG101 blk)
Oc1cccc(-c2nc(N3CCOCC3)c3sccc3n2)c1	NTMT1 inhibitor 40µM (no result: GALK inhibitor, HTT prom inh, HTT-AS act, B2AR arrestin ag, PTAP-TSG101 blk)
COc1cc(OC)cc(C(=O)Nc2ccc3c(c2)OCCO3)c1	HTT-AS act inconclusive, NTMT1 inhibitor 32µM
Cc1onc(-c2c(F)cccc2Cl)c1C(=O)Nc1ccc(OC(C)C)cc1	none
CCOC(=O)C1CCN(C(=O)Cn2c(=O)cc(C)c3c(C)nn(C)c32)CC1	HTT prom inh inconclusive
O=C(O)c1ccc(Nc2nc3ccccc3n3cnnc23)cc1	HTT-AS act inconclusive, NTMT1 inhibitor 13µM
COc1cc(NC(=O)c2ccc(-c3nc(COc4ccccc4)c(C)o3)cc2)cc(OC)c1	HTT prom inh 14µM
CCCN(CCC)C(=O)C1=Cc2ccc(-c3ccc(C(=O)N4CCCC4)cc3)cc2N=C(N)C1	none (no result: GALK inhibitor, HTT prom inh, HTT-AS act, B2AR arrestin ag, PTAP-TSG101 blk)

High-throughput results deposited in PubChem by National Center for Advancing Translational Sciences (NCATS).
